# Laboratory results published in PubChem BioAssay AID1347426 (Functional Genomics Laboratory (NCATS/FGL), 2020).
# The whole screen tested about 31,000 sequences, of which about 1,400 (4.5%) were called active. Many of the other results were omitted from the sample, so actives are more common in it than they were. Unmarked numbers belong to inactive results.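 How the source made its calls: active means median seed-adjusted z-score above 1 or below -1; inactive means the rest.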
# Experiment: Novel Modifiers of Survival Motor Neuron (SMN) Protein: Gene Identification via Genome-wide siRNA Screen
# Conditions: HEK293T SMN2-luciferase reporter, siRNA knockdown, 72 h; actives lie on both sides
# Excerpt: Spinal muscular atrophy (SMA) is the most common neuromuscular autosomal recessive disorder and one of the leading genetic causes of infant death. SMA results from mutations inducing loss of function or deletion in the survival of motor neuron-1 gene (SMN1), leading to deficiency of the survival motor neuron (SMN) protein. Although a second nearly identical gene, SMN2, is retained in humans, its expression primarily produces an aberrantly spliced isoform that is largely unstable and quickly degraded. We performed a genome-wide RNAi screen using a cell-based reporter assay to identify genes and pathways that modulate SMN protein stability. The screen identified over 200 genes that led to the greatest increase or decrease in luciferase expression.
# Using HEK293T cells stably expressing a luciferase reporter that combines the promoter and splicing based cassettes in tandem with the major portion of the native SMN2 cDNA with luciferase, we performed a genome-wide RNAi screen to identify modulators of SMN protein levels. Luciferase is expressed when full-length SMN protein is generated with luminescence signal proportional to SMN protein levels. Our luciferase-based reporter assay was used to screen Ambion Silencer Select Human Druggable Genome siRNA library (10418 genes, 3 unique siRNAs per gene) using lipid-based reverse transfection.
# Briefly, 1 pmol of each siRNA was spotted to a well of a 384-well plate (Corning, Corning, NY) and 20 microL of serum-free DMEM containing […] of Lipofectamine RNAiMax (Life Technologies, Carlsbad, CA) was then added to each well. Transfected cells were maintained at 37 degrees C in 5% CO2 for 72 hours, 20 microL of ONE-Glo Reagent (Promega) was added to wells for luciferase quantification. Raw luminescence reads were normalized to Ambion(R) Silencer(R) Negative Control #2 siRNA, then log10 transformed. A robust statistical measure of median absolute deviation (MAD) to standardize siRNA activities from each screen. Common Seed Analysis was used to help prioritize clean hits as opposed to those appearing to arise from seed based off-target effects. Candidate modulators were defined as the genes having a MAD score greater than 1.0 or less than -1.0.
row,Sequence,median seed-adjusted z-score
1,GGACAAAGUCUUAACAAAATT against SLC30A10,0.523
2,AAUUCGAGCUGGUGCCAUCTT against MYCL1,0.0658
3,CAAACGGGCUCAUCAUAAUTT against MAX,0.0949
4,CGCAAGGACAGAAAACCAATT against ASMT,-0.322
5,CAUUUUAGAUGGGCACAAUTT against GOSR2,-1.25 (active)
6,CCAGGGAUAUGAUUGACAATT against SERPINE2,0.0144
7,CAACUAAUUUCUAAUCGUUTT against ADAD1,-0.0795
8,GAAAUCGACUCUCACCAAATT against IL18RAP,-0.681
9,AAAUUAGAGUGAACAAGAATT against NFIC,0.72
10,CUACCAUGGUGUACCAACATT against QRICH1,-1.04 (active)
11,GCUUUGAUUUCACCAACAATT against GCM2,-0.241
12,GCUUAUCGGUUGAUCAUCATT against SLC6A4,1.43 (active)
13,GCUUUUCUCUUACAAUUCATT against ZNF557,-0.197
14,GCAGAGUGCUUCCCAGUGATT against JRK,-0.624
15,AGCUGGUUCACGACAUGAATT against TRIP6,1.03 (active)
16,CGUAUAUAGAGUUCUCAGATT against PABPN1,-0.757
17,CAUUCGACAUAGAAGAGUUTT against ZNF551,-0.171
18,AGAUUACGUUGAAGAACGATT against GNGT1,-0.0382
19,GAUGCCCAGUGUCCUGUUATT against PIF1,-0.0455
20,GGUAGAAUCUAGGUAUGCATT against RAD51,0.594
21,CGCUUAACAUUGGAGUUCATT against ATG7,-0.328
22,CCUGAAAUCAUAGAGUUAATT against KCNMA1,0
23,GGUGUAAAAGUGAUUAUAATT against LCLAT1,0

row,Sequence,median seed-adjusted z-score
1,CACUAAACGAGGAUUCCUATT against YWHAH,-0.125
2,GACAGUAACUUUAAUUCCATT against IDH3A,0.137
3,GCAGGUUCCUUAUCUGUCATT against BIRC5,0.0236
4,GAAGCUGUGAGAUAGAGAATT against LCN8,0.112
5,CUUAAUCACUUGCAUAAAATT against GALR1,-0.721
6,GGCUGAUAGUUUAGGAGUUTT against EIF5B,1.68 (active)
7,CCGCUGCAACAACCAGAAATT against LRP3,-1.05 (active)
8,GCUACAACGGAAACAAUCATT against MSTN,-0.639
9,GGAUGGGCAUGUUGAGAGATT against NUDT9,0.277
10,CUCCAGAUAUAGACCUCAATT against TRIM22,0.363
11,GCUGAUACCUUCUACCGUATT against GDPD2,-0.0868
12,GCUCAGCCCUUACUGUACATT against ZNF569,0.425
13,GAGUCGAGUUUGAUGAAGATT against GSTA4,-0.848
14,CAAAUCCAGUGGUGGGUAATT against S100A6,-0.264
15,GGUUUUAACUGGAACUGGATT against HIF1AN,-0.0315
16,GAAGAAUAGUGAUGCUCGATT against GRIA1,0.927
17,CGAAUAUGAUGAAGAUGUUTT against PHF17,1.01 (active)
18,GCUCAAAGGUCUCACCUGCTT against SLC35A2,1.06 (active)
19,AGAACAAAGACCUAAUGGATT against TNNT3,-0.293
20,GGACUUUUACACCACCUUUTT against NRXN2,-0.485
21,CGACAAUCUAACUUCCGUATT against CYTH3,0.196
22,GGACAUUGCUGAUCGCUUUTT against DMC1,-0.00876
23,CCAGUGUACUCAGUCUAUUTT against STAM2,-0.24

row,Sequence,median seed-adjusted z-score
1,GCUCGGUCUGGUGAACUAATT against KLF3,0.628
2,CUACUUCCUUUAUCCCGAUTT against BDH1,-0.0253
3,GGUUAGACAUCAGUCCUUUTT against DHX15,1.36 (active)
4,GUAUCUAACUUAUCUACUATT against HTR5A,-0.0687
5,CCAAGAUGCUCAGUCAUCATT against MAP4K1,0
6,UGCGUUUUCUGAUAACUCATT against PTP4A2,-1.45 (active)
7,AGUGGAUUGUAGACAUGGATT against UBE2W,-0.655
8,GGCUAGUAGCUGAACUUCATT against DIMT1L,0.0156
9,GCACAGGCAUCAUCGGGAATT against SGSH,0.383
10,GGCUUAUGGAGGACCCUAUTT against NCOR1,0.0767
11,GCACUAGCAGAGUCCGAAATT against OPRK1,-1.08 (active)
12,UGACCAUCGUCUACAAGAATT against COPZ2,-1.23 (active)
13,GCCACGAAAAUCAAUGAGATT against EDF1,0.0783
14,CAAGGGUUUUCUUACAAUATT against GNA13,0
15,ACAUCGCCCUCAAACGGGATT against ACTL7A,1.1 (active)
16,GAAGUAAGUUUGUUGUAGATT against PGAP1,-0.272
17,GGUUGCGGCUCAGAACAAATT against OAS3,0.147
18,GGAUCCUGGUGAUAAGAGATT against QRICH1,-1.04 (active)
19,CAACGAGAAUGACUGCUGATT against PTPDC1,-0.191
20,AGAUGAUUCUAGAAUCCAATT against STK32B,0.683
21,GGAUCAUCAUGGAAUUGUATT against PTK2B,1.71 (active)
22,GCAGAAUUCUCCUACCAAATT against ENTPD3,-0.28
23,GUACAAUACAAACACUUAATT against ORC4L,-0.286
